Measured values as given in the supplement of paper PMC11732987, “Enantioselective OTUD7B fragment discovery through chemoproteomics screening and high-throughput optimisation” (Communications Chemistry, 2025).

Assays:
Assay in all cases: log2 ratio of Biotin-Ahx-Ub-VS probe labelling (fragment/DMSO); higher = less target engagement (more negative = stronger competition), active = hit call of the paper (q ≤ 0.05, log2 ratio ≤ -1)
Details in all cases: compound concentration: 200 uM; treatment time: 3 h
USP34 = USP34 (UniProt Q70CQ2)
Method in brief: (§1)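 Each value is an average log2 ratio of fragment to vehicle, tested by unpaired t-test. The underlying Spectronaut label-free quantities were global-median-normalised, and only proteins with ≥2 unique peptides were included. Triplicate HEK293T lysate samples (495 µg) were exposed to fragment at 200 µM or vehicle for 3 h, then to Biotin-Ahx-Ub-VS at 0.5 µM final for 1 h, before NeutrAvidin enrichment of labelled DUBs, LysC and trypsin digestion, and diaPASEF LC-MS/MS.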

USP36 = molecular target: T1, USP36 (UniProt Q9P275)
T1 sequence (whole entry): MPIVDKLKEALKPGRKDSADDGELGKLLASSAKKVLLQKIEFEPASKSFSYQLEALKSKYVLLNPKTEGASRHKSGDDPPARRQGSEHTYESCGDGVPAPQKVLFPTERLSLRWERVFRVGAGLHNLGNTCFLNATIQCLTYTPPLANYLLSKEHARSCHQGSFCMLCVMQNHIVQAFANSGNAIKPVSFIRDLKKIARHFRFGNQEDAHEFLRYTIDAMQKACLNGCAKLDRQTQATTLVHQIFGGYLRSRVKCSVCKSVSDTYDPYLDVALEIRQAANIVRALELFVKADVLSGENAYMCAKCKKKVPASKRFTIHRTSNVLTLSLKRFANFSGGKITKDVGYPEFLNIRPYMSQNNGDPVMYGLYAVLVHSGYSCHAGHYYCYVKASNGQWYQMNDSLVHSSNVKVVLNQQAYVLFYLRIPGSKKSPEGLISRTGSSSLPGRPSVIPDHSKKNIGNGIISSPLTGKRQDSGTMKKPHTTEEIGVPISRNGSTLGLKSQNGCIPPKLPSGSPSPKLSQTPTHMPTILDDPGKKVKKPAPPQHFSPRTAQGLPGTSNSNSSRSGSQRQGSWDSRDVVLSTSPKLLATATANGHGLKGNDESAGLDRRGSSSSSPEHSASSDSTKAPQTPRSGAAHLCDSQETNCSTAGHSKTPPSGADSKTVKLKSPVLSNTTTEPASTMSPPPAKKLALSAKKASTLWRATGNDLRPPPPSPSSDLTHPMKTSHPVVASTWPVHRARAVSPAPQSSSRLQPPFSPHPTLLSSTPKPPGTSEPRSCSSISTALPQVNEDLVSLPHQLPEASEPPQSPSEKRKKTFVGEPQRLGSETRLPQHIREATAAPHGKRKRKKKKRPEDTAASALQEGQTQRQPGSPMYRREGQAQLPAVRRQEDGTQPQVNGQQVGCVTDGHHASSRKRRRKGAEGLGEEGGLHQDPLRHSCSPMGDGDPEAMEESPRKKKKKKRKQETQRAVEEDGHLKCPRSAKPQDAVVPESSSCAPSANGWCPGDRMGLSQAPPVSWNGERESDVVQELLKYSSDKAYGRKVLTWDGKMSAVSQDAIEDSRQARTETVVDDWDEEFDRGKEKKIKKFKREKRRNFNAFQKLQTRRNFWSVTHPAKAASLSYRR
Method in brief: as §1

USP38 = molecular target: T2, USP38 (UniProt Q8NB14)
T2 sequence (whole entry): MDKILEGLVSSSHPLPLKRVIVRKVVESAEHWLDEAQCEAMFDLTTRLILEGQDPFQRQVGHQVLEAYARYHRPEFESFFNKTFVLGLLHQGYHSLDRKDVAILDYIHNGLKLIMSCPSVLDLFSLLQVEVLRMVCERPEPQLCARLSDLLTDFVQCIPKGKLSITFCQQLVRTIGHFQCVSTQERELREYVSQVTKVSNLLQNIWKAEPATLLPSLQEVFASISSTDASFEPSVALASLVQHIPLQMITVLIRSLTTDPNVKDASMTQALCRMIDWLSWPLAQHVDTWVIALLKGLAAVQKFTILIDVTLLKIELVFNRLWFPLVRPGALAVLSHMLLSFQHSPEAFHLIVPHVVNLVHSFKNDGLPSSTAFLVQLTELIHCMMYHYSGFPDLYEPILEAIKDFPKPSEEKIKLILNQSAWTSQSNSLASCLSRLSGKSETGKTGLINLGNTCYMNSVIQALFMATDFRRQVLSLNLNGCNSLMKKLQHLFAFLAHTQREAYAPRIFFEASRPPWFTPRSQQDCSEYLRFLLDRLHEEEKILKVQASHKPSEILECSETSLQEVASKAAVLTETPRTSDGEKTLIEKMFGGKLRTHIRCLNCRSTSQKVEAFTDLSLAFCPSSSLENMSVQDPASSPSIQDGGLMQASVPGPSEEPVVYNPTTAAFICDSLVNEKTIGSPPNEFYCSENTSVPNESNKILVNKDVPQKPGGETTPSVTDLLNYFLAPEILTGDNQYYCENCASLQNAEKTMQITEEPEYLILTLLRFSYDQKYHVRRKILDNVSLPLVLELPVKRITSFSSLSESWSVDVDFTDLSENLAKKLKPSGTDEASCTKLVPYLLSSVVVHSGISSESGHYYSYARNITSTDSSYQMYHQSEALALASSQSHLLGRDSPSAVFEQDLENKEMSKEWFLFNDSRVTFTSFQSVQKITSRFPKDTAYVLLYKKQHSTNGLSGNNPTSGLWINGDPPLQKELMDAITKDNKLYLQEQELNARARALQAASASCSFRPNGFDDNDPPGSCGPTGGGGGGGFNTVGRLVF
Method in brief: as §1

USP39 = molecular target: T3, USP39 (UniProt Q53GS9)
T3 sequence (whole entry): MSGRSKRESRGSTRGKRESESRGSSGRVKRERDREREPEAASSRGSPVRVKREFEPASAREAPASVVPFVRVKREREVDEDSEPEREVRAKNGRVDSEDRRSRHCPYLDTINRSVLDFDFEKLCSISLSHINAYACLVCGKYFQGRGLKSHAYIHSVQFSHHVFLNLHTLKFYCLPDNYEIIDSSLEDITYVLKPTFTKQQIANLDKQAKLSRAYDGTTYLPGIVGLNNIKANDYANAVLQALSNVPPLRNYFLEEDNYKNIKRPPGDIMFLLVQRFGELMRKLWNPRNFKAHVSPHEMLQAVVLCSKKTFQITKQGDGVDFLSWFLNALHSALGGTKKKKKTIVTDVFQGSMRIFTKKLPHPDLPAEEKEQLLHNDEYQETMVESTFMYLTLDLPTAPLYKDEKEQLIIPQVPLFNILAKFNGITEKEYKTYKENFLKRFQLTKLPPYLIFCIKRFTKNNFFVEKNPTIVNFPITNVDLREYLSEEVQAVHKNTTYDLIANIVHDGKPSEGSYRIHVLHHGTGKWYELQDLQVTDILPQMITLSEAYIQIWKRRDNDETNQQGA
Method in brief: as §1

USP4 = molecular target: T4, USP4 (UniProt Q13107)
T4 sequence (whole entry): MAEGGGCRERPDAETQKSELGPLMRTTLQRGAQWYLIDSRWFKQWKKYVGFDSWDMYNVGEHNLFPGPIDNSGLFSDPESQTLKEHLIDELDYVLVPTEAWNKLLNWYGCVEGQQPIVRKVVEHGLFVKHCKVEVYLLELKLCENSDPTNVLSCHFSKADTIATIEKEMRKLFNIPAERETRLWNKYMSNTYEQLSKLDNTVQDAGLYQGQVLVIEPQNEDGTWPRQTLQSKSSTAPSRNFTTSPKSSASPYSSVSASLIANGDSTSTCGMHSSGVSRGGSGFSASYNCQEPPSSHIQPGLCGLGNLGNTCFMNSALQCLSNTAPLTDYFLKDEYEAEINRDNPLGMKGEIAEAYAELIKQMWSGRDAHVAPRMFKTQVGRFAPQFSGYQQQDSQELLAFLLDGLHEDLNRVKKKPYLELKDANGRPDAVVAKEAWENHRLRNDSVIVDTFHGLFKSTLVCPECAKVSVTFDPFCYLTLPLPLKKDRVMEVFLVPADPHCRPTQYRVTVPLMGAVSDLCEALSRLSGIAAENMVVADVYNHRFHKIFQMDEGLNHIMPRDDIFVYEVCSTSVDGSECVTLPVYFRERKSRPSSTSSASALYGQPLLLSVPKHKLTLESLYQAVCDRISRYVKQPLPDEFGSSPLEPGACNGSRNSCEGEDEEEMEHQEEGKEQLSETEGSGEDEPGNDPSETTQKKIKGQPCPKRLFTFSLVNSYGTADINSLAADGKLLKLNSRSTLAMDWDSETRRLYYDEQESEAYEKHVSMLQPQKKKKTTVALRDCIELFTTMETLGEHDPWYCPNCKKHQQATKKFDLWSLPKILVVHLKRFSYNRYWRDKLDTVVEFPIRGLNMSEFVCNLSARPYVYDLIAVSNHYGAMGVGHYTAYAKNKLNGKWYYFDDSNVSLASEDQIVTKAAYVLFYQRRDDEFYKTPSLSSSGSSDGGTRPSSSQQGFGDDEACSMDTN
Method in brief: as §1

Measured: log2 ratio of Biotin-Ahx-Ub-VS probe labelling

USP34, sequence (Q70CQ2 whole entry, the tested form may be a part): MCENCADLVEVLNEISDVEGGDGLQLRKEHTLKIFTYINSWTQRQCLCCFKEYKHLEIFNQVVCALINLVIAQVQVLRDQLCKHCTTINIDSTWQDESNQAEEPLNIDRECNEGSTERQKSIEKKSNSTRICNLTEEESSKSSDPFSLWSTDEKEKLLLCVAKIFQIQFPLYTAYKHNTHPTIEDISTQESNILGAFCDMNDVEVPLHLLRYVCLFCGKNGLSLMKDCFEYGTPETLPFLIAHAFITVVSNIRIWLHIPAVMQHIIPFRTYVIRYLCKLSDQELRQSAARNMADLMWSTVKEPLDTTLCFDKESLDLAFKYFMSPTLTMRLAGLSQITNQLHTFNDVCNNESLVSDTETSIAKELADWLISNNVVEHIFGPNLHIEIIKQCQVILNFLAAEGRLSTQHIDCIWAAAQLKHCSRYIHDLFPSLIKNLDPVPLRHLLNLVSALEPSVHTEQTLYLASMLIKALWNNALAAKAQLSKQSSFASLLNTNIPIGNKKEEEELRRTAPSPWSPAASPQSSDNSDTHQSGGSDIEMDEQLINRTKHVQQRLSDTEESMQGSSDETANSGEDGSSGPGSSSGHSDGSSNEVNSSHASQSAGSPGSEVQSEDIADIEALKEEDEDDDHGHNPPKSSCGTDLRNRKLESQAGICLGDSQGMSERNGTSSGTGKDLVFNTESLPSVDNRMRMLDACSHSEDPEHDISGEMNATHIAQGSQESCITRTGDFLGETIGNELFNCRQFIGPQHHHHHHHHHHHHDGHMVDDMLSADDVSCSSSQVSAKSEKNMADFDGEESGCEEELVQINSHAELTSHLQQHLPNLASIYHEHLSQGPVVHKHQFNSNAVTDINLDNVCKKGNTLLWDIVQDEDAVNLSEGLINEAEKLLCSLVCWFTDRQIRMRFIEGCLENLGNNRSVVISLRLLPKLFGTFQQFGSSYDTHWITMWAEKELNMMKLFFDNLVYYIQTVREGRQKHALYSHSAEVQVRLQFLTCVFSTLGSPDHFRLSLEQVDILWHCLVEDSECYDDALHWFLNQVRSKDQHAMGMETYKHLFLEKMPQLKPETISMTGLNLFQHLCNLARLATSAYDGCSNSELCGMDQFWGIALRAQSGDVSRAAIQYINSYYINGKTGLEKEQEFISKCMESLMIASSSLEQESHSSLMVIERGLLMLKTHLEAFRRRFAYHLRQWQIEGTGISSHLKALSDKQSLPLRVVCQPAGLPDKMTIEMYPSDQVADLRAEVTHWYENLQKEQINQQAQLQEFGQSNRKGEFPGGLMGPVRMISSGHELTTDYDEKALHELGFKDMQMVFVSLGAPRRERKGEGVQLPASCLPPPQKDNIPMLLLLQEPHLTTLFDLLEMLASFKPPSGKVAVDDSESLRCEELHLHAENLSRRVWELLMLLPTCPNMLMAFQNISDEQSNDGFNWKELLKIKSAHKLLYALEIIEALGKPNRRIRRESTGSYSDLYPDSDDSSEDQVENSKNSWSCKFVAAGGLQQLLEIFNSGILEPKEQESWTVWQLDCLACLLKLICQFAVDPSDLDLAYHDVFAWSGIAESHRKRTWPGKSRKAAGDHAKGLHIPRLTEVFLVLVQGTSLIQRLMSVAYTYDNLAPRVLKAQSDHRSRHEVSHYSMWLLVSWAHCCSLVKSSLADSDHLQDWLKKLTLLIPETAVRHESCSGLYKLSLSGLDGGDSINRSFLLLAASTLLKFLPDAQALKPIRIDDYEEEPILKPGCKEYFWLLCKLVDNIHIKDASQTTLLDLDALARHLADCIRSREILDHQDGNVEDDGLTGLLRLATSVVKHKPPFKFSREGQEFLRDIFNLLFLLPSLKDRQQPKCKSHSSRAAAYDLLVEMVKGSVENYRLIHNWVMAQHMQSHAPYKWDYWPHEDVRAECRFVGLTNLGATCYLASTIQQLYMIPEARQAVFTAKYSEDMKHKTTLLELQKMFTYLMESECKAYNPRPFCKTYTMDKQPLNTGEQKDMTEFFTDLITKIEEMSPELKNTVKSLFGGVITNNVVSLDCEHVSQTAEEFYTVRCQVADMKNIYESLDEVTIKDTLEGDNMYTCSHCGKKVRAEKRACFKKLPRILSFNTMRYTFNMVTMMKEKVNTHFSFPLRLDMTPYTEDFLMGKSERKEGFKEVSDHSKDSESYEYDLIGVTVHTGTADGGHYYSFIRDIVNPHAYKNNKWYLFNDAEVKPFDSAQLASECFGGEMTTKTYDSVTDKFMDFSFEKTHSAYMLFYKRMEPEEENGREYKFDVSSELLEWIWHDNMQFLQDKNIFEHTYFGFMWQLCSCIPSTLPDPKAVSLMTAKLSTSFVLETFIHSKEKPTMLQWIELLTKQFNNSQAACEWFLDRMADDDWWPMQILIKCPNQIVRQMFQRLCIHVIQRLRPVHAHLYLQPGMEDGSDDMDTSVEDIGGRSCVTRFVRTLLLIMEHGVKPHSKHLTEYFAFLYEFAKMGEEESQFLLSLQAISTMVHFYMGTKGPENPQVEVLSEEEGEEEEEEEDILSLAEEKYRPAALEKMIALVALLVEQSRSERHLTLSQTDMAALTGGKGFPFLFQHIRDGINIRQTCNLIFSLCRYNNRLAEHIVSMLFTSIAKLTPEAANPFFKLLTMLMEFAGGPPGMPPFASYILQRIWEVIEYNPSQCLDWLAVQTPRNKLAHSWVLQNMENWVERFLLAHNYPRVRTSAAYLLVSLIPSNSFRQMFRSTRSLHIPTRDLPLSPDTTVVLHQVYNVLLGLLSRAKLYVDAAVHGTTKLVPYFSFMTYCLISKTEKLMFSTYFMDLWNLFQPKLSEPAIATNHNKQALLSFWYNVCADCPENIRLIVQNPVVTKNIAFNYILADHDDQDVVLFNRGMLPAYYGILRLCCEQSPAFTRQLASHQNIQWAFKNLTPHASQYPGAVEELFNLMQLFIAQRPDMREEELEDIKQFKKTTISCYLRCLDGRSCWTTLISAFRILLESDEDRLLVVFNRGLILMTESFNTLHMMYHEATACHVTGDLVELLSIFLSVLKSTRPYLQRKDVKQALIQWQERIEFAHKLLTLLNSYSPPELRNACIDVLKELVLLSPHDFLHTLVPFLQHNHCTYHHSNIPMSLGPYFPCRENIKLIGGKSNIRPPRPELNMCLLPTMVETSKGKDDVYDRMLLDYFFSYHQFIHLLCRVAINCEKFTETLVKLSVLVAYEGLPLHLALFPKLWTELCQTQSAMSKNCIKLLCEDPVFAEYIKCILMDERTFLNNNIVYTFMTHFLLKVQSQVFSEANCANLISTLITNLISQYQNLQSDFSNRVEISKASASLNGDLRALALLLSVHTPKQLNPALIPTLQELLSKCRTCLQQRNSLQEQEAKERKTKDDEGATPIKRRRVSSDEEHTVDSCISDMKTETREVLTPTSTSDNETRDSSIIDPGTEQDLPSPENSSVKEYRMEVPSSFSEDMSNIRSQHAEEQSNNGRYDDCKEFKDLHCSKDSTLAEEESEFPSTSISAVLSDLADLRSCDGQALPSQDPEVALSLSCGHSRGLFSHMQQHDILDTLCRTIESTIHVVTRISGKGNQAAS

Cc1ccccc1C1(CNC(=O)CCl)CCOCC1
inactive: USP34 0.051 | USP36 0.0925 | USP38 -0.0365 | USP39 -0.165 | USP4 -0.221
